Hits are enriched below; roughly 10% of the tested compounds scored in any of these assays.
HPGD block – qHTS Assay for Inhibitors of HPGD (15-Hydroxyprostaglandin Dehydrogenase). AID 894, 2007. Potency, µM, for inactives: at the top dose activity change, negative = inhibition, hits mostly inhibitors. actives 4.3% (n = 150,000). purified HPGD, NADH fluorescence kinetic, PGE2 substrate. 15-hydroxyprostaglandin dehydrogenase [NAD(+)] (Homo sapiens), P15428; note: potency is the fitted concentration of half-maximal effect
Target sequence (P15428 whole entry, looked up): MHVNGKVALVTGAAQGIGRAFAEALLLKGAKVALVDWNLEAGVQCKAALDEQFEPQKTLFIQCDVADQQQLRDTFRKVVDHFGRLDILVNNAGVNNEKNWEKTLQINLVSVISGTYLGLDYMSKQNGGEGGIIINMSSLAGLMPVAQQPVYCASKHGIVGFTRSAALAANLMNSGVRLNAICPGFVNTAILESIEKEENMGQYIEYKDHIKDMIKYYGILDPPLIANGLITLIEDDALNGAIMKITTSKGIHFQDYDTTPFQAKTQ
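NADH formation kinetics: reaction with 30 uM PGE2 and 1 mM NAD+ (final), 20 nM enzyme, Tris-HCl pH 8 with Tween 20, after 15 min compound preincubation at room temperature. Fluorescence change, last versus first of five reads.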
IMPase cell inh – qHTS Assay for Identifying the Cell-Membrane Permeable IMPase Inhibitors | 120,000 tested, under 10 active | inhibition (IP1 accumulation), % at 46.1 µM | AID 901, 2007 | CHO-M1 cells, IP1 accumulation, HTRF TR-FRET ratio | Inositol monophosphatase 1 (Rattus norvegicus), P97697; active = well fitted curve in the direction sought with a large enough effect in the signal ratio, not every such curve was filed as active; inconclusive = small, poorly fitted or top-dose-only effect, or a change in a side signal; inactive = no such curve, though single readings can be large or run the other way; the % refers to the signal ratio;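 note: cells stimulated with carbachol in lithium chloride buffer; plate controls were DMSO basal wells for no effect and reference inhibitor wells for full effect; higher means more IMPase inhibition seen as more IP1 and lower FRET ratio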
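In this qHTS, compounds (final up to 46 uM) act on CHO-M1 cells that are then activated through the M1 receptor with carbachol, in pH 7.4 buffer containing 50 mM LiCl, for 30 min. IP1 accumulation is quantified by the IP-One immunoassay.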
Luc counter – Counterscreen for Luciferase (Kinase-Glo TM) Inhibition; actives 0.28% (n = 200,000); Potency, µM (highest dose often 38.3 µM), for inactives: at the highest dose activity change, negative = inhibition, hits mostly inhibitors; AID 1379, 2008; Luciferin 4-monooxygenase (Photuris pensylvanica), Q27757; Kinase-Glo luciferase, ATP luminescence, 8 min; active = well fitted inhibition curve with a large enough effect; inconclusive = small, poorly fitted or top-dose-only effect; note: potency is the fitted concentration of half-maximal effect; nearly all actives have a fitted effect of over 60% in size
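Recombinant Kinase-Glo luciferase, 10 uM ATP (linear range), luciferin; imidazole pH 7.2 / KCl / MgCl2 / Tween / BSA buffer; 8 min RT; luminescence.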
PNC assembly inh – High Content Assay for Compounds that inhibit the Assembly of the Perinucleolar Compartment. PC3M PTB-GFP, PNC prevalence imaging, 16 h; active compounds read low. activity change (PNC), negative = inhibition, % at 10 µM. actives 3.1% (n = 140,000);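 active = readout at or below -70, meaning at least 70% loss of cells showing the perinucleolar compartment, a nuclear body marking cancer cells; inconclusive = readout between -30 and a set limit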;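 note: plate controls were DMSO wells for no effect and camptothecin positive control wells for full effect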
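Read-out is percentage of cells bearing a perinucleolar compartment, from automated 20x imaging of fixed, Hoechst-stained PC3M PTB-GFP cells. Cells were seeded 4 h, then exposed 16 h to compound (23 nl of library stock) in duplicate plates.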
Lamin A splicing – qHTS Assay for Modulators of Lamin A Splicing; Potency, µM (titrated, usually from 46.1 µM), for inactives: at the highest dose ratio change, negative = inhibition, usual class: inhibitors; HeLa LMNA splicing GFP/RFP minigene ratio, 48 h; actives 0.01% (n = 200,000); active = well fitted inhibition curve with a large enough effect in the signal ratio, with a control signal flat, not every such curve was filed as active; inconclusive = small, poorly fitted or top-dose-only effect, or effect the other way, or a change in a side signal; the % refers to the signal ratio; note: potency is the fitted concentration of half-maximal effect
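S3 HeLa cells stably expressing lamin A-EGFP splicing minigene plus DsRed2, 600 cells/well, 48 h compound exposure at 37C. Laser-scanning cytometry; analysed as GFP (500-530 nm)/RFP (575-640 nm) total intensity ratio; 0.5% DMSO vehicle.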
ALDH1A1 block – qHTS Assay for Inhibitors of Aldehyde Dehydrogenase 1 (ALDH1A1); AID 1030, 2008; actives 7.3% (n = 220,000); Purified ALDH1A1, NADH fluorescence, propionaldehyde substrate; Aldehyde dehydrogenase 1A1 (Homo sapiens), P00352; Potency, µM (titrated, usually from 75.3 µM), for the others: top-dose activity, negative = inhibition, usual class: inhibitors;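 note: potency is the fitted concentration of half-maximal effect; plate controls were no enzyme wells and a reference inhibitor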
Target sequence (P00352 whole entry, looked up): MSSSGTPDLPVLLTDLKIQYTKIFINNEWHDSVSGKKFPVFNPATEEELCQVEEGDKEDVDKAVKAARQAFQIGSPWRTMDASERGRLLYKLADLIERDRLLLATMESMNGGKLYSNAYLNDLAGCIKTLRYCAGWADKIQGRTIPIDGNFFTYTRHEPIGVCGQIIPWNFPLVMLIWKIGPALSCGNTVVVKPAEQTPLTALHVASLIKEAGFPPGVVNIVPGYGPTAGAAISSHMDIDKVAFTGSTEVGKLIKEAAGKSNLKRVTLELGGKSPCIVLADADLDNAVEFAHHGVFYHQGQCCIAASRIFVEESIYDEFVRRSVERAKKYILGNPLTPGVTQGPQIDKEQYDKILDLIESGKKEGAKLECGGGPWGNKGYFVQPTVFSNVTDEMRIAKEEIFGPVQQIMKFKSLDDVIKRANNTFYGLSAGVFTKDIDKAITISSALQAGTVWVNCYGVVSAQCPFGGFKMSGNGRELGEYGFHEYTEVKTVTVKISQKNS
* marks the source's active call; other numbers are inactive results; u = inconclusive; x = not tested or not shown; [ ] = remark or other dose. Unless noted, calls come from the whole dose curve; as a rule, active = well fitted inhibition curve with a large enough effect (not every such curve was filed as active); inconclusive = small, poorly fitted or top-dose-only effect, or another doubt; inactive = no such curve, though single readings can be large or run the other way. Unless noted, % is set by controls: 0 for no effect and ±100 for the full control effect.

SMILES | HPGD block | IMPase cell inh | Luc counter | PNC assembly inh | Lamin A splicing | ALDH1A1 block
O=c1c2ccccc2nc2n1C(CBr)CS2 (centres undefined) | x | x | 1% | x | -26%[46 µM] | -2%
Fc1ccc(-c2n[nH]c(=S)n2/N=C/c2c[nH]c3ccccc23)cc1 | 2.8µM* | 1 | 1% | 29 | -22% | u
COc1cc(/C=N/O)cc(Br)c1OCC(=O)NCc1ccccc1 | 14µM* | x | 2% | u | 2% | u
O=C(OC1CCOC1=O)c1cccc(S(=O)(=O)N2CCc3ccccc3C2)c1 (centres undefined) | x | x | 11% | x | 3%[46 µM] | 13µM*
Cc1ccc(NC(=O)CN2CCN(C3CCCCC3)C(=O)C2=O)cc1C | x | x | x | x | 4%[46 µM] | x
Cc1ccc(NC2c3ncccc3C(=O)N2Cc2cccs2)cc1 (centres undefined) | x | x | 2% | x | 23%[9.22 µM] | 28µM*
COc1ccc(CCNC(=O)CSc2n[nH]c(-c3ccccc3Cl)n2)cc1OC | x | x | x | x | -3%[46 µM] | x
CCCC1c2c(ccc3ccccc23)Oc2ccc3ccccc3c21 | -6% | x | -4%[7.66 µM] | x | x | -8%[13.5 µM]
O=C(C[C@@H](c1ccccc1)N1CCCCC1)c1ccccc1 | u | x | -16%[7.66 µM] | x | x | 14%[13.5 µM]
COc1ccc(N(CC(=O)NCCSCc2ccco2)S(=O)(=O)c2ccccc2)cc1 | x | x | -1% | x | x | u
CC(Oc1cccc(F)c1)C(=O)/C=C\N(C)C (centres undefined) | u | u | -1% | -19 | 6% | -5%
COc1ccc(NS(=O)(=O)c2ccc(N3CCCC3)c(NC(=S)Nc3ccc(SC(F)F)cc3)c2)cc1 | 3.5µM* | x | 0% | 23 | u | 3.5µM*
COc1ccc(O)c(/C=N/c2sc(C)c(C)c2C#N)c1 | 25µM* | 10 | -8% | 30 | -3% | 10µM*
O=C(CCc1ccccc1)NC(c1cccs1)c1cc(Cl)c2cccnc2c1O (centres undefined) | x | x | 6% | x | x | u
Cc1ccccc1SCc1noc(C(=O)NC(C)C)c1C(=O)O | -22% | 9 | 5% | -91* | -3%[0.0737 µM] | u
CC(C)(C)C1CCc2c(sc(NC(=O)CSc3ncn[nH]3)c2C#N)C1 (centres undefined) | 14µM* | u | 1% | 13 | u | 8.9µM*
O=C(CN(c1ccccc1F)S(=O)(=O)c1ccccc1)N1CCCCCC1 | 3% | 4 | -5% | -1 | 10% | 28µM*
O=C(NCCCCc1ccccc1)C12CN(Cc3ccccc3)CC1C(c1cccc([N+](=O)[O-])c1)=NO2 (centres undefined) | -7% | 1 | 4% | 23 | -13% | u
CSc1cccc(Nc2cc(C(=O)NCCCN(C)c3ccccc3)c3ccccc3n2)c1 | x | x | x | x | 7%[46 µM] | x
COc1ccccc1CNc1ccc([N+](=O)[O-])cc1C | x | x | -3% | x | x | u
Cc1cccc(N2C(=O)CSC23C(=O)N(CC(=O)NCc2ccccc2Cl)c2ccccc23)c1 (centres undefined) | x | x | x | x | -8%[46 µM] | x
O=C(NCCC1=CCCCC1)C(=O)NCC1OCCCN1S(=O)(=O)c1ccc(F)cc1 (centres undefined) | x | x | 3% | x | 16%[46 µM] | 22µM*
COc1ccccc1CNC(=O)COCc1cc(-c2ccc3c(c2)OCO3)on1 | x | x | x | x | -6%[46 µM] | x
Cc1ccc(NC(=O)CN2CCc3ccccc3C2)cc1S(=O)(=O)N(C)C | x | x | 3% | x | -20%[46 µM] | u
O=C(CSc1nc2ccccc2c(=O)n1-c1ccc(SC(F)F)cc1)Nc1ccc(N2CCOCC2)cc1 | x | x | 1% | x | x | 10µM*
SMILES | HPGD block | IMPase cell inh | Luc counter | PNC assembly inh | Lamin A splicing | ALDH1A1 block
O=C(O)/C=C/c1cn(-c2ccccc2)nc1-c1cccc([N+](=O)[O-])c1 | x | x | x | x | x | 2%
CN(C)c1ccc(/C=N/N=C/c2ccccc2O)cc1 | -7% | -3 | -20% | u | -6% | 13µM*
O=C(Nc1ccc2c(c1)OCCO2)c1ccc(NC(=O)C2CCCO2)cc1 (centres undefined) | -27% | 3 | -2% | u | u | u
Cc1cccc(NC2=C(NC(=O)c3ccccc3)C(=O)c3ccccc3C2=O)c1 | u | 23 | -7% | 6 | u | 25µM*
Cc1ccc(S(=O)(=O)NCCCCCC(=O)Nc2ccccc2C)cc1 | -1% | x | -2% | 40 | -12% | 4µM*
CC(=O)Oc1ccc(N2C(=O)C3C(C2=O)C2(C)C=CC3(C)O2)cc1 (centres undefined) | 13µM* | -5 | -4% | 27 | u | 0.63µM*
CCOC(=O)c1ccc(NC(=O)c2c(NC(=O)CCC(=O)O)sc3c2CCCCC3)cc1 | x | x | -2% | x | x | 16µM*
CC(=O)Nc1ccc(N2C(=O)CC(Sc3nc4ccccc4s3)C2=O)cc1 (centres undefined) | x | x | 0% | x | x | 0.71µM*
Cc1ccc(/C=N/NC(=O)c2ccc(Br)o2)s1 | -13% | x | -6% | -98* | 30% | 7%
O=C(CN1CCN(c2ccc(O)cc2)CC1)Nc1cc([N+](=O)[O-])ccc1Cl | -8% | x | 1% | 19 | -23% | 11µM*
N#CCCn1c(=O)c(-c2ccccc2)nc2cnc(N3CCNCC3)nc21 | u | x | -2% | x | x | u
CCc1nnc(NC(=O)C2COc3ccccc3O2)s1 (centres undefined) | -7% | 1 | -7% | -80* | -3% | 3%
CCc1cc2ccc(OC)cc2nc1SCC(=O)NNC(=O)c1ccco1 | x | x | 2% | x | -15%[46 µM] | 6.3µM*
Clc1ccc2[nH]cc(-c3nnnn3-c3ccc4ccccc4c3)c2c1 | -23% | 23 | 8% | -7 | 8% | 9.5µM*
O=C(Cn1nnc(-c2ccccc2-n2cnnn2)n1)NCc1ccccc1 | -16% | -13 | -6% | -23 | -5% | 10µM*
COc1ccccc1-c1nccc(N2CCN(C)CC2)n1 | x | x | x | x | -2% | u
O=Cc1ccc(N2CCCC2)c([N+](=O)[O-])c1 | x | x | 5% | x | 8%[46 µM] | u
O=C(c1c[nH]c(C(=O)C(Cl)(Cl)Cl)c1)c1ccc(F)cc1Cl | x | x | 1% | x | u | 1µM*
O=C(CSc1nnnn1-c1ccccc1)NC1CCCc2ccccc21 (centres undefined) | x | 3 | x | 28 | -1% | 10µM*
CCNC(=O)c1c(O)c2ccccc2[nH]c1=O | -7% | 6 | -2% | -12 | 5% | -1%
O=C1C(Cl)=C(Nc2ccccc2O)C(=O)N1CCc1ccccc1 | 11µM* | x | 3% | u | -21% | 4µM*
COc1cccc(-n2nnc3c(=O)n(CC(=O)NCC4CCCO4)cnc32)c1 (centres undefined) | 16µM* | 10 | 2% | u | -9% | -7%
COc1ccccc1NC(=O)C1CCCN(c2ncnc3onc(-c4ccc(F)cc4)c23)C1 (centres undefined) | x | x | x | x | 1%[46 µM] | x
O=C(N/N=C/C=C/c1ccccc1)c1n[nH]c2c1CCC2 | -20% | 3 | -5% | -98* | u | 12%
CCc1cccc(CC)c1NC(=O)Cn1nnc2sc3c(c2c1=O)CCCC3 | x | -6 | x | x | x | x
COCCNC(=O)Nc1ccc2c(c1)N(C)C(=O)CS2 | -7% | 0 | 5% | -9 | 12% | 22µM*

Screening data (PubChem)
